Reference: PubChem BioAssay AID686940 (The Scripps Research Institute Molecular Screening Center, 2013)
The campaign covered roughly 370,000 compounds. About 2,600 (0.7%) were called active. The sample holds actives, similar compounds and a random draw of the others, so the mix is not that of the screen. A number with no mark means an inactive call.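 Rule for the calls: active = inhibition above a per-plate cutoff, mean inhibition of test wells between control levels plus 3 SD (cut at about 38% in these data); inactive = the rest.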

Biological target: COUP transcription factor 2 (Homo sapiens) (UniProt P24468)
Sequence (P24468 whole entry, looked up): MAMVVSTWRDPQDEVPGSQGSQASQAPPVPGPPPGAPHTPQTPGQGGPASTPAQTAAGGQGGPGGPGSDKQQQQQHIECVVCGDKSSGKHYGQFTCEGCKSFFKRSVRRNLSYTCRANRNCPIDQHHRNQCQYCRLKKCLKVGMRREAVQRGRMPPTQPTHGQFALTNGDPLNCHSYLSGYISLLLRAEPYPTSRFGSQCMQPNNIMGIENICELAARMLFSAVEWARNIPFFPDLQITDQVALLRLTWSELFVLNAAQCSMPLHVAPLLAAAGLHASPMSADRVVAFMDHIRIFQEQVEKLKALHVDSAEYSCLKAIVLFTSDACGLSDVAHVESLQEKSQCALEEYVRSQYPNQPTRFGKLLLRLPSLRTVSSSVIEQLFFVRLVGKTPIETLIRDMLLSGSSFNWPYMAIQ
Test: COUP-TFII reporter suppression in human cells – cell-based, luciferase reporter, HEK293T, luminescence, primary screen (AID 686940);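 note: cells cotransfected with COUP-TFII expression vector driving the NGFI-A reporter; 0% = median of COUP-TF2 test wells and 100% = reporter-only cells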
Settings: HEK293T NGFI-A luciferase reporter, at 8.6 µM, hits give high values

SMILES | inhibition
COC(=O)c1cc(S(=O)(=O)N2CCN(C(=O)C3CCCO3)CC2)cn1C (centres undefined) | -3.24%
OC[C@@H]1CN(Cc2ccc(-c3ccccc3)cc2)C[C@H](n2cnc3c(NC4CCCC4)ncnc32)O1 | 73.9% (active)
COc1cc(C(O)c2nc3ccccc3n2C)cc(OC)c1OC (centres undefined) | 10.1%
COc1ccc(N2CCN(CCNS(=O)(=O)c3ccc([N+](=O)[O-])cc3)CC2)cc1 | 15.2%
N[C@@H](Cc1ccccc1)C(=O)N1CCC[C@@H]1C(=O)N1CCC2CCN(S(=O)(=O)c3ccccc3)CC21 (some centres undefined) | 2.4%
COc1ccccc1CNCc1cccs1 | 9.93%
Cc1ccc(CNC(=O)Nc2nnc([C@H]3C[C@H](O)[C@@H](CO)O3)s2)cc1 | 46.9% (active)
CC1CCN(c2ccc(C(=O)O)cc2NS(=O)(=O)c2ccc(Br)s2)CC1 | -3.26%
Cc1nn(C(C)C(=O)NCCC2=CCCCC2)c(=O)c2nn(-c3ccccc3)c(C)c12 (centres undefined) | -2%
CCc1cc(-c2nnn(CCC3COCCO3)c2CC)ccc1-c1cn(Cc2ccc3ccccc3c2)nn1 (centres undefined) | 57.9% (active)
CN(C)S(=O)(=O)c1ccc(C(=O)NCC(C)(C)N2CCOCC2)cc1 | 15.8%
COc1ccc(CCNC(=O)CSc2nc3c([nH]2)c(=O)n(C)c(=O)n3C)cc1 | -4.66%
O=C(NC1CCCC1)C1CSCCS(=O)(=O)N1Cc1ccccc1 (centres undefined) | 0.16%
CN1C(=O)c2cc(NS(C)(=O)=O)ccc2OC[C@@H]2O[C@@H](CC(=O)NCc3ccc(-c4ccccc4)cc3)CC[C@H]21 | -21.8%
OCCCNc1nccc(-c2cc(Nc3cccc(Cl)c3)ncn2)n1 | 44.6% (active)
CCCCc1c(-c2ccc(Cl)cc2)ncn1CCc1ccccc1OC | 11.8%
O=C1NC[C@H](CCCCN2C[C@H](Cc3ccc(O)cc3)N(CCc3ccccc3)C(=O)C2=O)N(CCc2ccccc2)C1=O | -1.56%
CN(CCc1ccccc1)C(=O)c1cccc(NC(=O)Cc2cccc(NC(=O)C3CCCN(C(=O)C4CCC4)C3)c2)c1 (centres undefined) | 9.42%
C=C(C)C#CC(Cc1ccccc1)NCC1CC1 (centres undefined) | 7.7%
CC(C)Nc1nc(NCCOc2ccccc2Cl)c2sccc2n1 | 19.2%
NC(=O)c1sc2nc3c(c(-c4ccccc4)c2c1N)CCC3 | 57.2% (active)
CCCC[C@H](C(=O)N(CC)c1ccccc1)[C@@H](O)c1ccc2ccccc2c1 | -0.42%
CCC(=O)Nc1ccc2c(c1)C(=O)N(C)[C@@H]1CC[C@@H](CC(=O)NCCc3ccccc3)O[C@H]1CO2 | 19%
CCOC(=O)[C@]12CCCC3=C1N(CCC3)C(=O)[C@@H](CC(=O)NCc1cccs1)C2 | -7.47%
